CYP2C19 inhib: blocks human cytochrome P450 2C19 | P33261 | CYP2C19 Supersomes, luciferin-H EGE luminescence, 30 min | inhibition, % at 5 µM | 21% of 96,000 active;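 active means CYP2C19 inhibition above a set limit at 5 µM in the primary screen, cut at about 50% in these data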
CYP2C9 act: increases human cytochrome P450 2C9 activity; P11712; recombinant CYP2C9, luciferin-H conversion, luminescence; stronger effect = higher value; factor 1 = untreated enzyme, 0 = blocked; activation factor at 5 µM; 1.4% of 96,000 active; AID 1024;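 active means activation factor of 2 or more for CYP2C9 at a 5 µM dose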
Target sequence (P11712 whole entry, looked up): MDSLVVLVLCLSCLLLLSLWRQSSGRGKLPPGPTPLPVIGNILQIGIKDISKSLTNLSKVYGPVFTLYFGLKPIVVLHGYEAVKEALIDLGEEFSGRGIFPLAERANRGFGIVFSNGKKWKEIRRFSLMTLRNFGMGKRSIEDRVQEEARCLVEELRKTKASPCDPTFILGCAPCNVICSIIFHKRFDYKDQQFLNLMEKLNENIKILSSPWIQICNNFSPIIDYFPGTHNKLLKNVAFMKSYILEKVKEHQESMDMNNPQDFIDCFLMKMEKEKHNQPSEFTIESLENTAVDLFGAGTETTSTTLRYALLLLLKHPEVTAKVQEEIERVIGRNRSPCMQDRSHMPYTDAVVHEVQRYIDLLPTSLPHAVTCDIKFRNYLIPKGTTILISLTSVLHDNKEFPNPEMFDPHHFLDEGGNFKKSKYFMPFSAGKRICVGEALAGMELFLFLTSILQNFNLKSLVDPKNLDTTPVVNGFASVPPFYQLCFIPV
CYP2C19 act: increases human CYP2C19 enzyme activity | recombinant CYP2C19, luciferin-H EGE luminescence; stronger effect = higher value; 0 = fully inhibited enzyme, 1 = untreated enzyme | P33261 | activation factor at 5 µM | 96,000 tested, under 10 active;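 active means activation factor of at least 2 at 5 µM in the primary screen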
CYP2C9 inh: blocks human cytochrome P450 2C9. 20% of 96,000 active. AID 777. inhibition, % at 5 µM. P11712. CYP2C9 Supersomes, luciferin-H conversion, luminescence;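 active means blocking of liver enzyme CYP2C9 beyond about 50% at 5 µM, limit read from the data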
PTK2B oligo ant: blocks oligomerization of human Pyk2 in cells | Q14289 | Q293 cells, Pyk2 FERM NanoBiT luminescence; stronger effect = lower value | z-score (the deposit names both 25 µM and 10 µM) | 0.83% of 99,000 active;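 active means Z-score of -3 or lower, scaled per plate to the spread of control and sample wells; inactive means z-score above -3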;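 further: negative z-score means lost luminescence so less FERM oligomerization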
Cav3 T inh: inhibitors of human Cav3.2 T-type calcium channel; O95180; Cav3.2-expressing cells, Fluo-4 calcium fluorescence FDSS; stronger effect = lower value; B-score at 10 µM; 4% of 100,000 active; AID 449739;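 active means single-dose well whose peak fluorescence ratio is a statistical outlier from its plate by either plate-standardised score or position-corrected B-score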
Numbers stand for hits; – = inactive; · = no result given. Hits are enriched below; roughly 27% of the tested compounds scored in any of these assays.

SMILES	CYP2C19 inhib	CYP2C9 act	CYP2C19 act	CYP2C9 inh	PTK2B oligo ant	Cav3 T inh
Cc1ccc(O)c(C(=O)c2cnc3c(c2)CN(C)C(=O)N3)c1	–	–	–	–	–	–
CC1(C)CC(=O)c2cnc(NC(=O)c3ccco3)nc2C1	–	–	–	–	–	–
CC1CCCN(C(=O)CSCC(=O)N=c2sc3ccccc3n2C)C1 (centres undefined)	99	–	–	–	–	–
Cc1nc2ccccc2c(=O)n1NC(=O)COc1ccccc1	–	–	–	–	–	–
COc1ccc(CNC(=O)c2noc3c2CCCCC3)cc1	–	–	–	–	–	–
CCN(CC)CCOc1nnc(-c2ccc(C)cc2)c2ccccc12	–	–	–	–	–	–
Cc1cc(NCCN2CCOCC2)n2nc(C)c(-c3ccc(Cl)cc3)c2n1	–	–	–	57	–	–
Cn1c(SCC(=O)c2ccc(F)cc2)nnc1-c1ccccc1N	75	–	–	–	–	–
O=C(C(Cl)Cl)N1c2ccccc2OCC1c1ccccc1 (centres undefined)	78	–	–	75	–	·
Cc1ccc(NC(=O)C(SCC(=O)O)c2ccccc2)cc1C (centres undefined)	–	–	–	–	–	–
Cc1nc(N2CCN(Cc3ccccc3)CC2)nc2c1C(=O)CC(C)C2 (centres undefined)	61	–	–	77	–	–
Cc1cc(N)ccc1-n1c(C)ccc1C	53	–	–	–	–	–
COc1ccc(C2/C=C\CN(S(=O)(=O)c3ccc(C)cc3)[C@H](Cc3ccccc3)C(=O)N2Cc2ccc(F)cc2)cc1 (some centres undefined)	·	·	·	·	·	–
C=CCNC(=O)NC(=O)COC(=O)/C(C#N)=C/c1cc(C)n(CCC(C)C)c1C	–	–	–	–	–	–
O=C(NCc1cccnc1)c1cccc(S(=O)(=O)N2CCCCC2)c1	65	–	–	–	–	–
COc1cc2nc(SCc3ccc(Cl)cc3Cl)n(Cc3cccs3)c(=N)c2cc1OC	–	–	–	73.8	–	–
Cc1ccc(S(=O)(=O)NCCC(=O)Nc2ccc3c(c2)OCO3)cc1	84	–	–	95	–	–
Cc1ccccc1NC(=O)CC1SC(=NC2CCCCC2)NC1=O (centres undefined)	–	–	–	67	–	–
COc1ccc(S(=O)(=O)N2CCCC2C(=O)Nc2nnc(-c3cccnc3)s2)cc1 (centres undefined)	98.9	–	–	–	–	–
COc1ccccc1N1CCN(C(=O)CSc2nc3ccccc3[nH]2)CC1	–	–	–	–	–	–
COc1ccccc1-c1c(C(F)(F)F)oc2cc(OS(C)(=O)=O)ccc2c1=O	·	·	·	·	–	·
Brc1ccc(-c2noc3c2-c2nc(C4CCCCC4)sc2CC3)cc1	·	·	·	·	·	–
CCOC(=O)C1=C(C)NC2=C(C(=O)CC(C)(C)C2)C1c1cccc(C)n1 (centres undefined)	55	–	–	–	–	–
Cc1ccc(C(=O)c2cc3ccccc3o2)cc1	–	–	–	–	–	–
CCOC(=O)N1CCC(NC(=O)CN2C(=O)CSc3nc(C)cc(C)c32)CC1	61	–	–	–	·	·
SMILES	CYP2C19 inhib	CYP2C9 act	CYP2C19 act	CYP2C9 inh	PTK2B oligo ant	Cav3 T inh
C=CCN1C=C2C(=O)C(C)(OC(=O)c3ccco3)C(=O)C(C=C)=C2C=C1C1CC1 (centres undefined)	·	·	·	·	·	–
Cc1cc(C(=O)N2CCc3ccccc32)c2ccccc2n1	65.4	–	–	–	–	–
CCC(=O)Nc1ccc(NC(=O)CSc2nnnn2C(C)C)cc1	–	–	–	67.6	–	–
COc1ccc(S(=O)(=O)NCCC(=O)NCc2ccc(F)cc2)cc1	–	2.8	–	–	–	–
NC(=O)c1ccccc1NS(=O)(=O)c1ccccc1	–	2.3	–	–	–	–
Cc1cccc(OCCCC(=O)Nc2ccc(N3CCOCC3)cc2)c1	–	–	–	–	–	–
O=C(CCC(=O)c1cccs1)Nc1ccccc1F	52	–	–	–	–	–
C=CCn1c(SCC(=O)/C(C#N)=C(\C)N)nnc1C1CCCCC1	78	–	–	–	–	–
CSc1nc(C)cc(OCNC(=O)c2cccs2)n1	–	–	–	–	–	·
Cc1ccc(-c2noc(CCC(=O)NC3CCCc4ccccc43)n2)cc1 (centres undefined)	–	–	–	62	–	–
COc1ccc(C=O)cc1COc1c(F)c(F)cc(F)c1F	60.0	–	–	–	–	–
COc1cc(NC(=O)c2cc(-c3cccs3)on2)cc(OC)c1OC	–	–	–	–	–	·
O=C(COc1cccc2ccccc12)NNC(=O)c1cccs1	–	2.9	–	–	–	·
O=C1CC(=C2c3ccccc3-c3ccccc32)C(=O)N1CCCCN1CCN(c2ccccc2)CC1	·	·	·	·	–	–
CC(C)(C)NC(=O)[C@@H]1C[C@@H]2CCCC[C@@H]2CN1C[C@@H](O)[C@H](Cc1ccccc1)NC(=O)[C@H](CC(N)=O)NC(=O)c1ccc2ccccc2n1	·	·	·	·	·	-5.6
CC(C)(C)n1nc(-c2ccc(Cl)cc2)c2c(N)ncnc21	58.6	–	–	–	–	–
CCOC(=O)CC1C(=O)NCCN1Cc1cccc(OC)c1 (centres undefined)	–	–	–	75.4	·	·
CCOc1cc(CNCc2ccncc2)cc(Br)c1OCc1ccccc1F	85	–	–	91	–	–
COC(=O)c1ccc(NC(=O)CCS(=O)(=O)c2ccc(Br)s2)cc1	–	–	–	61	–	–
O=C(NCCc1c[nH]c2ccccc12)C(F)(F)F	–	–	–	–	–	–
COc1ccc(CNCCSc2nnnn2C)cc1OC	–	–	–	–	–	–
CCNc1nc(NCC)nc(OCCOC(=O)c2ccccc2)n1	51	–	–	–	–	–
O=C(c1ccc2c(c1)OCO2)N1CCC2(CC1)Oc1ccc(Cl)cc1C(=O)C21CC(c2ccccc2)=NO1 (centres undefined)	·	·	·	·	·	–
Cc1ccc(Cc2nnc3n(-c4ccccc4)nc(C(=O)c4ccccc4)n3c2=O)cc1	·	·	·	·	–	–
CC1CN(C(=O)Cn2c(C(F)(F)F)nc3ccccc32)CC(C)O1 (centres undefined)	–	–	–	–	–	–
CCC(=O)Nc1ccccc1C(=O)OCc1ccc(C(=O)c2ccccc2)cc1	–	–	–	62	–	–

Screening results: PubChem BioAssay, several laboratories
